The target in assay [1] is Lysosomal acid glucosylceramidase (Homo sapiens) (UniProt P04062). As to the kind of experiment: Glucocerebrosidase-p2 (AID 348; in the data active means potency below about 10 µM; further: potency means the concentration at half of the fitted maximal effect). The following applies: purified GBA, blue fluorogenic substrate, 40 min. The procedure, abridged:
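Compounds titrated from 0.6 nM upwards against 0.2 nM enzyme in pH 5.9 citric acid/KH2PO4, taurocholate, tween-20; blue fluorogenic substrate 80 uM, 40 min room temperature, stopped and read Ex 365/Em 440 for AC50.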

Assay [2] can be described thus: AP1 Signaling Pathway (AID 357; active means well fitted curve in either direction with a large enough effect, not every such curve was filed as active;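 further: ME-180 reporter cells stimulated with EGF at its EC50 level; on the % scale 0 is the no-effect control and ±100 the full control effect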). Conditions: ME-180 AP-1-bla reporter, EGF-induced, beta-lactamase ratio, 5 h; at 7.69 µM (top of the series) unless noted. A digest of the protocol: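 Titration-series screen for positive or negative modulators of EC50 EGF-induced signaling in ME-180 cells carrying an AP-1-driven beta-lactamase reporter. After 5 hours at 37 degrees Celsius, CCF4 460nm/530nm emission ratio gave %Activity; AC50 values derived.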

Assay [3] has as its target Cytochrome P450 1A2 (Homo sapiens) (UniProt P05177). Briefly: p450-cyp1a2 (AID 410; calls by dose curve; further: potency means the concentration at half of the fitted maximal effect). The following applies: recombinant CYP1A2, luciferin-ME demethylation, luminescence; series mostly up to 57 µM. The procedure, abridged: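 Human CYP1A2 (20nM) demethylated Luciferin-ME at its Km (100uM) in 100mM KPO4. After 10 min compound preincubation, NADPH regeneration ran the reaction 60 min at room temperature. Luciferin was read by luminescence, normalized to 57 uM furafylline.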

Assay [4] is described as follows: NFAT Signaling Pathway (AID 444; active means well fitted curve in either direction with a large enough effect, not every such curve was filed as active;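 further: carbachol stimulus at about its EC50 of 1 µM final; on the % scale 0 is the no-effect control and ±100 the full control effect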). Conditions: Jurkat NFAT-bla M1, carbachol, beta-lactamase ratio, 5 h; at 7.69 µM (top of the series) unless noted. A digest of the protocol: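 Jurkat cells with NFAT-driven β-lactamase reporter and co-expressed M1 receptor, stimulated with carbachol (final 1 uM, ~EC50), compound titration, 5 h at 37 °C. CCF4 loaded 1 h at RT; 460/530 nm ratio gave %activity and AC50.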

The nature of assay [5]: Stat Signaling Pathway (AID 446; active means well fitted curve in either direction with a large enough effect, not every such curve was filed as active;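 further: ME-180 cervical cancer cells given 40 pM IL-6 alongside compound; SIE-controlled beta-lactamase reporter measured as 460/530 nm FRET emission ratio; on the % scale 0 is the no-effect control and ±100 the full control effect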). The following applies: ME-180 SIE beta-lactamase reporter, IL-6 stimulated, 5 h; at 7.69 µM (top of the series) unless noted. A digest of the protocol:
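Reporter line: ME-180 cervical carcinoma, SIE-beta-lactamase. Treatment: compound with 40 pM IL-6, 5 hrs, 37 C, in low-serum OPTI-MEM with 10 mM HEPES pH 7.3. Detection: 460/530 nm fluorescence.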

Assay [6] concerns the target Glucocorticoid receptor (Homo sapiens) (UniProt P04150). As to the kind of experiment: GR-GFP Redistribution (AID 450;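 active means compounds whose dose series gives a full or clear partial fitted curve of increased nuclear translocation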; further: potency means the concentration at half of the fitted maximal effect). The following applies: U2OS GR-GFP nuclear translocation, laser cytometry, 2 h.
The target is the same in assay [7]. Briefly: GR-EFC Redistribution (AID 451; calls by dose curve; further: potency means the concentration at half of the fitted maximal effect). Conditions: CHO-K1 GR-EFC translocation, beta-gal luminescence, 2 h. A digest of the protocol:
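CHO-K1 cells expressing nuclear EA and GR-ED fragments of b-gal; compounds titrated up to 46 uM final, 2 h at 37 C. GR nuclear translocation read as complemented b-gal luminescence after 1 h RT detection.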

In assay [8] the target is Mitogen-activated protein kinase 10 (Mus musculus) (UniProt Q61831). As to the kind of experiment: JNK3 AlphaScreen Assay (AID 530; active means well fitted curve in either direction with a large enough effect, not every such curve was filed as active;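 further: kinase came from lysate of stimulated human HepG2 cells; signal reports phosphorylation of biotinylated GST-cJun 1-79 at Ser73 with 10 µM ATP; on the % scale 0 is the no-effect control and ±100 the full control effect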). Conditions: JNK3 lysate, c-Jun phosphorylation; series mostly up to 57.1 µM. A digest of the protocol: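 qHTS format: compounds tested as titrations against IL-1beta/TNF-alpha-activated HepG2 lysate JNK3 with biotin-GST-cJun substrate and 10 uM ATP at room temperature. Loss of anti-phospho-cJun AlphaScreen signal indicates inhibition.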

The target of assay [9] is 3',5'-cyclic-AMP phosphodiesterase 4B (Homo sapiens) (UniProt Q07343). Briefly: qHTS Assay for Inhibitors of PDE-IV (AID 607; active means well fitted activation curve with a large enough effect in the main read-out, with a control signal flat, not every such curve was filed as active; further: % of control where 0% means no effect). The following applies: HEK293 ACTOne CNG channel cells, membrane potential fluorescence; series mostly up to 22.9 µM. A digest of the protocol: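 Cell-based read-out of cAMP via a modified cyclic nucleotide-gated channel and membrane potential dye (535/590 nm) in HEK293 cells expressing PDE4 endogenously. Compounds tested up to 22.9 uM final; 100 uM RO 20-1724 reference.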
Chain of 3',5'-cyclic-AMP phosphodiesterase 4B (Homo sapiens) (Q07343 whole entry, looked up): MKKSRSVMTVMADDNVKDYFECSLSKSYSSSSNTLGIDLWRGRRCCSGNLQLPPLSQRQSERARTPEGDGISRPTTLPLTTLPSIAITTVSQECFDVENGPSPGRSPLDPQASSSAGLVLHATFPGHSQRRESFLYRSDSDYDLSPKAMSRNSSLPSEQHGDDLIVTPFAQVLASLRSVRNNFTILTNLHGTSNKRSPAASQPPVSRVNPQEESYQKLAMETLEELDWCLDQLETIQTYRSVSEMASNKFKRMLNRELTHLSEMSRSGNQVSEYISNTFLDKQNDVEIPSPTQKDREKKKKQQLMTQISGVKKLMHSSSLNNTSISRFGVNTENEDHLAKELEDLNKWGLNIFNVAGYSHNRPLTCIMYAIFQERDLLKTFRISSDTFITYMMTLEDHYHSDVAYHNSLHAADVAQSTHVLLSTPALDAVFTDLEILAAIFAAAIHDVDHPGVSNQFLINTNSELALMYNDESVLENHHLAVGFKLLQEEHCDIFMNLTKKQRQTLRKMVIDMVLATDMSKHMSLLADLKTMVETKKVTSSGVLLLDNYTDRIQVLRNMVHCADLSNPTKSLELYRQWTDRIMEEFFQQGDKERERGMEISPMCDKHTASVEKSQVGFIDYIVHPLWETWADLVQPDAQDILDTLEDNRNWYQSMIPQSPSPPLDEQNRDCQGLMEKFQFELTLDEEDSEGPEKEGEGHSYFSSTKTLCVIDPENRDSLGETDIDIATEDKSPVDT

Assay [10] addresses Cytochrome P450 3A4 (Homo sapiens) (UniProt P08684). Briefly: qHTS Assay for Activators of Cytochrome P450 3A4 (AID 885). Further: nearly all actives have a fitted effect of over 65% in size. The following applies: recombinant CYP3A4, Luciferin-PPXE luminescence, 60 min; series mostly up to 57.1 µM. A digest of the protocol: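 Signal was normalized against complete inhibition by 57 uM ketoconazole. The reaction used 20nM CYP3A4 with 25uM Luciferin-PPXE, 10-min compound preincubation and a 60-min NADPH-supported step at RT.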

A short description of assay [11]: qHTS Assay for Identification of Small Molecule Agonists for Hypoxia Response Element Signaling Pathway (AID 914; active means well fitted activation curve with a large enough effect in the signal ratio, with a control signal flat, not every such curve was filed as active; the % refers to the signal ratio; further: % of control where 0% means no effect). Conditions: ME-180 (cervical carcinoma) HRE-bla reporter, beta-lactamase ratio, CoCl2, 17 h; activation: stronger effect = higher value. The procedure, abridged:
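Cells were plated overnight, pin-dosed with compound in a titration series, co-stimulated with EC50 CoCl2 and incubated 17 hours at 37 degrees Celsius. CCF4 substrate was then loaded, and AC50 values came from the 460nm/530nm ratio.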
Background: In qHTS, concentration-response curves come from the screen itself.

A short description of assay [12]: qHTS Assay for Lipid Storage Modulators (AID 1519; calls by dose curve). The following applies: Drosophila S3 cells, BODIPY lipid droplet/cell ratio, laser cytometry, cells loaded with oleic acid. The procedure, abridged: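 Cells seeded at 5,000 per well were treated with compounds over a concentration series and loaded with oleic acid (400 uM, as added). Lipid droplet fluorescence (488 nm excitation, 500-530 nm channel) was read by laser-scanning cytometry and normalized to 20 uM Triacsin C.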

Assay [13] has as its target Dual specificity protein kinase CLK4 (Homo sapiens) (UniProt Q9HAZ1). As to the kind of experiment: qHTS Assay for Inhibitors of CDC-like Kinase 4 (ADP-FP Assay) (AID 1795).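 Further: recombinant human CLK4 phosphorylating RS repeat peptide at 1 µM ATP; on the % scale 0 is the no-effect control and ±100 the full control effect; nearly all actives have a fitted effect of over 60% in size.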 Conditions: Transcreener ADP fluorescence polarization; series mostly up to 50 µM. The procedure, abridged: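 FP readout: Orange Transcreener ADP2 tracer (4 nM) plus ADP antibody, read after 30 min at room temperature. Kinase step: 6.25 nM Clk4, 100 uM RS peptide, 1 uM ATP, pH 7.5, 1 h.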

For assay [14], the target named is Ubiquitin carboxyl-terminal hydrolase 1 (Homo sapiens) (UniProt O94782). Briefly: Inhibitors of USP1/UAF1: Pilot qHTS (AID 504865). Further: nearly all actives have a fitted effect of over 35% in size. Further: potency means the concentration at half of the fitted maximal effect. Conditions: purified USP1/UAF1, Ub-rhodamine cleavage fluorescence; series mostly up to 54.9 µM. The procedure, abridged: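 1nM USP1/UAF1 + cpd, 15 min RT; start w/ Ub-Rho 150nM final; kinetic FL 480/540 nm, 6 reads q60 s. Buffer 50mM HEPES pH 7.8, 0.5mM EDTA, 1mM TCEP, 0.01% Tween-20, 0.1 mg/ml BSA.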
Chain of Ubiquitin carboxyl-terminal hydrolase 1 (Homo sapiens) (O94782 whole entry, looked up): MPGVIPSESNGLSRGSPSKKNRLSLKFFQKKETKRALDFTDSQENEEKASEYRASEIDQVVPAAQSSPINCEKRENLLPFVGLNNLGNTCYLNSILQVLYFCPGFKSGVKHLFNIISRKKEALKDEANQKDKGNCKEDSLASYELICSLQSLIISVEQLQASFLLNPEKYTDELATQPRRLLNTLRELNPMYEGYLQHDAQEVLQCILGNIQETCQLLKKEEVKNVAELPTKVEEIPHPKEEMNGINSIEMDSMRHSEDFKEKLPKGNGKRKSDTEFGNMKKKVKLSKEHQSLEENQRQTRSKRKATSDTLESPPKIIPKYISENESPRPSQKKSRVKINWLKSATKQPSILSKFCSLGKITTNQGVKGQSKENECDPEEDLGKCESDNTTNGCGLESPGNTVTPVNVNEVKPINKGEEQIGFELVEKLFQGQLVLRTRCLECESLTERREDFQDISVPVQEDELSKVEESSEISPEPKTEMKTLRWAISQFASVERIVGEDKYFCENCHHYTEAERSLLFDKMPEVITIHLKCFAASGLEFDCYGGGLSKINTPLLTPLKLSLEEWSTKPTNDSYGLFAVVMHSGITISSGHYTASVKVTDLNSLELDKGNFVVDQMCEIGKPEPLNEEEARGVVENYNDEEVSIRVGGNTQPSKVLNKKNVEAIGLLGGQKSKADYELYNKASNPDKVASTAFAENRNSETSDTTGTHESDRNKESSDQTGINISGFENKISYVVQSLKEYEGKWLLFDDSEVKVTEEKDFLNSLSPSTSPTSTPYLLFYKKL

The target of assay [15] is Cytochrome P450 3A4 (Homo sapiens) (UniProt P08684). Briefly: qHTS Assay for Inhibitors and Substrates of Cytochrome P450 3A4 (AID 884). Further: nearly all actives have a fitted effect of over 50% in size. Further: potency means the concentration at half of the fitted maximal effect. Conditions: recombinant CYP3A4, Luciferin-PPXE luminescence; series mostly up to 57.1 µM. A digest of the protocol:
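20 nM human CYP3A4 with 25 uM Luciferin-PPXE (at KM) in 200 mM KPO4, preincubated 10 min with compound; NADPH regeneration started a 60 min RT reaction. Luciferin detected by luminescence, normalized to 57 uM ketoconazole as full inhibition.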

For assay [16], the target named is Dual specificity protein kinase CLK4 (Homo sapiens) (UniProt Q9HAZ1). As to the kind of experiment: qHTS Assay for Inhibitors of CDC-like Kinase 4 (ADP-Glo Assay) (AID 1771). Further: nearly all actives have a fitted effect of over 70% in size. Further: potency means the concentration at half of the fitted maximal effect. The following applies: recombinant CLK4, ADP-Glo luminescence; series mostly up to 80 µM. The procedure, abridged:
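Clk4 (25 nM) was incubated 1 hr at room temperature with 100 uM RS repeat peptide and 1 uM ATP in buffer with 2 mM MgCl2, 0.5 mM EGTA, 2.5 mM DTT. ADP formed was quantified by ADP-Glo luminescence.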

Assay [17] is described as follows: Confirmation and Secondary Assay for Modulators of Hemoglobin Beta Chain Splicing at IVS2 654 locus (AID 910).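 Further: HeLa cells stably carrying EGFP split by mutant beta-globin IVS2-654 intron; % of control where 0% means no effect.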 The following applies: HeLa EGFP-654 splicing reporter, GFP fluorescence, 48 h; series mostly up to 38.3 µM. A digest of the protocol:
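HeLa cells stably expressing EGFP interrupted by β-globin IVS2-654 intron, seeded overnight in Opti-MEM/2% FCS, then treated 2 days at 37 °C. Restored splicing read as total peak GFP intensity per well by laser scanning cytometry (488 nm excitation, 500–520 nm emission); 500 nM antisense PNA as control.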

Setting [18] is: measured here: cell count channel max response.
Where [19] appears, read: measured here: lipid channel max response.

Inconclusive results are not listed. The source made the active and inactive calls. Unless noted, the call rests on the fitted dose curve; in most records, active means well fitted curve in the direction sought with a large enough effect; inconclusive means small, poorly fitted or top-dose-only effect, or another doubt; inactive means no such curve, though single readings can be large; an effect the other way counts as inactive or inconclusive.

Chain of Glucocorticoid receptor (Homo sapiens) (P04150 whole entry, looked up): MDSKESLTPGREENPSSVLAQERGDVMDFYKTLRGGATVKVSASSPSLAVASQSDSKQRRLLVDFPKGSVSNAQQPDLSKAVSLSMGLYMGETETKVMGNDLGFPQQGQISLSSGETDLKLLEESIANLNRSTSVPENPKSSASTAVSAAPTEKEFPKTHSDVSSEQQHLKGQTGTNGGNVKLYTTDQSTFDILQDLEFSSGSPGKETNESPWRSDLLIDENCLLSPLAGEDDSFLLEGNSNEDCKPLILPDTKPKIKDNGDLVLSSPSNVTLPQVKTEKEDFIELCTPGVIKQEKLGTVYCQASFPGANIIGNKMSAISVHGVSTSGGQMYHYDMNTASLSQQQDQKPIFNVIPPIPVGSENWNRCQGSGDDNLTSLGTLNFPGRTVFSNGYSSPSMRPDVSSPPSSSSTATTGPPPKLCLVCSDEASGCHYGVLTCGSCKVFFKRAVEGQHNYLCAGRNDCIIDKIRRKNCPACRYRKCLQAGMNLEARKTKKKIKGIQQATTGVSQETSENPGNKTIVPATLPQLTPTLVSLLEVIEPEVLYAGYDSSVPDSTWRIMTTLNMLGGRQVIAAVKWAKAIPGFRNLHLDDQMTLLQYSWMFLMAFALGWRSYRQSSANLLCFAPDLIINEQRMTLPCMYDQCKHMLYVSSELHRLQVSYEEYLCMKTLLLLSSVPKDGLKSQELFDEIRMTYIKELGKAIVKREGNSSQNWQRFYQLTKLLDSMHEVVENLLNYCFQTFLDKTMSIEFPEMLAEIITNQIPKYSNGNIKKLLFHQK
Chain of Cytochrome P450 3A4 (Homo sapiens) (P08684 whole entry, looked up): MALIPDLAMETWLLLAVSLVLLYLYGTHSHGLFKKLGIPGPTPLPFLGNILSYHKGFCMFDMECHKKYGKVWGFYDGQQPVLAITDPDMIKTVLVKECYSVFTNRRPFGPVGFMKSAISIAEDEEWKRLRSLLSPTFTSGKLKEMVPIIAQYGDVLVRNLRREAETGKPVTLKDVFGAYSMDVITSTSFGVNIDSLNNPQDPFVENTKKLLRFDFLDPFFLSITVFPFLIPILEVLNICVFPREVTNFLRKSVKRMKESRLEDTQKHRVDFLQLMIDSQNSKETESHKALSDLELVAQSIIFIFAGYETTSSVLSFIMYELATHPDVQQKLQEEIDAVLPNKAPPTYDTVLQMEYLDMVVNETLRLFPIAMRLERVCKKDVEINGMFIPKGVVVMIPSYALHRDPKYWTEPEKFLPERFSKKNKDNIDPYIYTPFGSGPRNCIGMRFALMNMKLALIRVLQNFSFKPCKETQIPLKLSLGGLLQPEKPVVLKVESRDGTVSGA
Chain of Dual specificity protein kinase CLK4 (Homo sapiens) (Q9HAZ1 whole entry, looked up): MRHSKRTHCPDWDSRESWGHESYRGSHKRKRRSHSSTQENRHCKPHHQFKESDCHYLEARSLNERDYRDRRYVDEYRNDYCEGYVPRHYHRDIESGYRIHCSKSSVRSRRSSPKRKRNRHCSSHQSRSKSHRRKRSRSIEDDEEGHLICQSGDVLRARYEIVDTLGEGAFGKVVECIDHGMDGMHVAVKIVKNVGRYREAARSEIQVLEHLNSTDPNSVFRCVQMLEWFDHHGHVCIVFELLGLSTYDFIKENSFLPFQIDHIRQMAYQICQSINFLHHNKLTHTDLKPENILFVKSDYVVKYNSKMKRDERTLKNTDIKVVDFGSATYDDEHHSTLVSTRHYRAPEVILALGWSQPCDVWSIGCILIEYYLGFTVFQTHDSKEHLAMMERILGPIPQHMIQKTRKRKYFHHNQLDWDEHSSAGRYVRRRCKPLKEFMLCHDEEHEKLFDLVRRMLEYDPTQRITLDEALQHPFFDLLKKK
Chain of Lysosomal acid glucosylceramidase (Homo sapiens) (P04062 whole entry, looked up): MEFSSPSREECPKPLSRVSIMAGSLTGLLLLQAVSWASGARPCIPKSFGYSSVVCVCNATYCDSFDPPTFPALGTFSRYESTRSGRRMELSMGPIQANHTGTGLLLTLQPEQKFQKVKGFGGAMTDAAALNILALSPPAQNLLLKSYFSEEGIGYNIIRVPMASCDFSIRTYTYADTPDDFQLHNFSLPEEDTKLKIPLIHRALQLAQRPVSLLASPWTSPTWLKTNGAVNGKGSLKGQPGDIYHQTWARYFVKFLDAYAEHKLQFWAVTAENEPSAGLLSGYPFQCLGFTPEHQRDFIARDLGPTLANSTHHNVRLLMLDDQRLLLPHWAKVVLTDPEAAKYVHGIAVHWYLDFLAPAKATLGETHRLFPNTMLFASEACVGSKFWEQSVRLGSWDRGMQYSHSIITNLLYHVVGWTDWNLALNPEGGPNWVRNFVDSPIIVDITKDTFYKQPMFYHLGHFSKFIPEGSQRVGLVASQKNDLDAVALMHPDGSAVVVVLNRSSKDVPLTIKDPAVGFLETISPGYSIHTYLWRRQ
Chain of Cytochrome P450 1A2 (Homo sapiens) (P05177 whole entry, looked up): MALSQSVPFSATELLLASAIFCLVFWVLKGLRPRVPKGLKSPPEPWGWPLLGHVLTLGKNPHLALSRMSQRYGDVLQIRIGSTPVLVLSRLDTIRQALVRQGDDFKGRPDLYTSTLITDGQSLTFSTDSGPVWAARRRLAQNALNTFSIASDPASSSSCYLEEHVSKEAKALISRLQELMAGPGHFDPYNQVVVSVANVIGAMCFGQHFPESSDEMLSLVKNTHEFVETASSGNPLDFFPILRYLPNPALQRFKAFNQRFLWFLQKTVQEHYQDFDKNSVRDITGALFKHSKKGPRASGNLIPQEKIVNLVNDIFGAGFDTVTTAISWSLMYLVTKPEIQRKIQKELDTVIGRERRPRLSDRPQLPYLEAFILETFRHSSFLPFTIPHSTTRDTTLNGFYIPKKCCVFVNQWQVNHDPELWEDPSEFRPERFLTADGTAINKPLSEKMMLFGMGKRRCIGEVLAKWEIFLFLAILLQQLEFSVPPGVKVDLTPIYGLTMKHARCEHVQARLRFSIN

Consider `CN1CCN(c2ccnc(-c3ccc(N(C)C)cc3)n2)CC1`, for which the Potency in assay [1] was > 11.4 µM (inactive); in [3] it was 0.794 µM (active); in [6], > 46 µM (inactive); in assay [7], > 46 µM (inactive). The figures for the activity change, negative = inhibition in assay [2], in assay [4] and in assay [12] (at 57.5 µM (top of the series)) were -4.67% (inactive), 6.45% (inactive) and 10.5% (inactive), respectively. In addition, the activity, negative = inhibition in assay [5] is -0.21% (inactive). In addition, the Potency result in assay [8], in assay [9], in assay [10], in assay [13] and in [14] was “inactive” in each case. The activation in assay [11] was 1.71% (inactive). For the same molecule, the values for the max response in assay [12] (setting [18]) and in [12] (setting [19]) were 22.6% and 29.9%, respectively.
Consider `Cc1ccccc1-c1ccc2ncnc(N3CCN(C)CC3)c2c1`, for which the Potency is > 11.4 µM (inactive) in [1]; 3.16 µM (active) in assay [3]; > 46 µM (inactive) in assay [6]; > 46 µM (inactive) in [7]; 3.98 µM (active) in [15]; 31.6 µM (active) in assay [16]. The activity change, negative = inhibition was 25.8% (inactive) in assay [2], -10.1% (inactive) in assay [4] and -2.02% (inactive) in [12] (at 57.5 µM (top of the series)). Besides, in [5], the activity, negative = inhibition was -2.42% (inactive). Further, the Potency result in assay [8], in assay [10], in assay [13] and in [14] was “inactive” throughout. Besides, the max response in assay [12] (setting [18]) is 10.5%; in [12] (setting [19]), -2.94%.
As to `C[N+](C)(C)CC(O)CC(=O)O` (stereo not drawn), the Potency result in [15], in assay [17] and in [14] was “inactive” throughout. In assay [12] (at 57.5 µM (top of the series)), the activity change, negative = inhibition is 3.18% (inactive). Further, the max response in [12] (setting [18]) stood at 12.3%; in assay [12] (setting [19]), 21.4%.
Turning to `C#C[C@]1(O)CCC2C3CCC4=C(CCC(=O)C4)C3CC[C@@]21C` (stereo partly drawn), the Potency entry in assay [17] and in assay [14] was “inactive” in each case. Besides, the activity change, negative = inhibition in [12] (at 57.5 µM (top of the series)) was 7.93% (inactive). Moreover, the max response in assay [12] (setting [18]) was -6.89%; in assay [12] (setting [19]), 3.32%.
In the case of `CC(C)N1CCN(c2ccc(OC[C@@H]3CO[C@@](Cn4cncn4)(c4ccc(Cl)cc4Cl)O3)cc2)CC1`, the activity change, negative = inhibition was 0.955% [at 17.2 µM] (inactive) in assay [2] and -0.441% (inactive) in [12] (at 25.7 µM (top of the series)). For the same molecule, the Potency entry in [3], in assay [8], in [9], in assay [10] and in assay [14] was “inactive” throughout. For the same molecule, in [5], the activity, negative = inhibition was 1.27% [at 17.2 µM] (inactive). In assay [15], the Potency was 1.58 µM (active). Also, the max response in assay [12] (setting [18]) was -0.321%; in [12] (setting [19]) it was -3.7%.
As to `O=C(Cc1cccs1)NC1C(=O)N2C(C(=O)[O-])=C(C[n+]3ccccc3)CSC12` (stereo not drawn), the Potency entry in [15] and in [17] was “inactive” in each case. Moreover, the activity change, negative = inhibition in [12] (at 57.5 µM (top of the series)) was 7.61% (inactive). Also, the max response in assay [12] (setting [18]) amounted to 18%; in assay [12] (setting [19]) it was 28.7%. Also, the Potency in [14] is 79.4 µM (active).
For the molecule `COc1cccc(Cn2c(=O)cnc3cnc(N4CCN(C)CC4)nc32)c1`, the Potency in assay [1] was > 11.4 µM (inactive); in [6] it was > 9.22 µM (inactive); in assay [7], > 46 µM (inactive). Moreover, the activity change, negative = inhibition in assay [2] is -3.06% (inactive); in assay [4] it was -19.9% (inactive); in assay [12] (at 57.5 µM (top of the series)), 5.18% (inactive). For the same molecule, the activity, negative = inhibition in [5] was -11.2% (inactive). The Potency result in [8], in assay [9], in [10], in [13] and in assay [14] was “inactive” throughout. Besides, the max response was found to be 20.4% in assay [12] (setting [18]) and 22.6% in [12] (setting [19]).
Consider `O=c1cnc2cnc(N3CCNCC3)nc2n1C1CC1`, for which the Potency in assay [1] was > 11.4 µM (inactive); in assay [6], > 9.22 µM (inactive); in assay [7], > 46 µM (inactive). Moreover, the values for the activity change, negative = inhibition in assay [2], in [4] and in assay [12] (at 57.5 µM (top of the series)) were -8.15% (inactive), -1.86% (inactive) and 0.852% (inactive), respectively. For the same molecule, the activity, negative = inhibition in assay [5] was -7.26% (inactive). The Potency result in assay [8], in [9], in assay [16], in assay [13] and in assay [14] was “inactive” in each case. For the same molecule, the max response in [12] (setting [18]) came to 9.12%; in [12] (setting [19]) it was 7.84%.
On to `O=c1cc(-c2ccc(O)cc2)oc2cc(O[C@H]3OC(CO)C(O)C(O)C3O)cc(O)c12` (stereo partly drawn), for which the Potency result in assay [15] and in assay [17] was “inactive” throughout. Further, the activity change, negative = inhibition in assay [12] (at 57.5 µM (top of the series)) is 6.29% (inactive). Further, the max response in [12] (setting [18]) was -4.63%; in [12] (setting [19]), 3.59%.
